Measured values reported in PubChem BioAssay AID435019 (Southern Research Specialized Biocontainment Screening …, 2010).
Screen size: about 2,300 compounds; about 1,200 (52%) were called active. So high a share suggests a set chosen from earlier hits. Some of the results follow. Results with a measured potency or affinity are listed apart. Values without a mark were called inactive. The rule behind the calls is not given here.

Experiment: mammalian cell cytotoxicity, dose response, cytotoxicity control for M. tuberculosis inhibitor project (AID 435019);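 note: 0% = background wells and 100% = vehicle-treated cells; lower values mean fewer viable cells so more cytotoxicity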
Conditions: cytotoxicity counter-screen; series mostly up to 40 µM; viability: at the top concentration

Structure (SMILES) | viability
COc1ccc(Oc2ccc(N/C=C/C(=O)C(C)(C)C)cc2)cc1 | 90.7%
O=c1c2c(-c3ccccc3)csc2ncn1/N=C/c1ccc(O)c([N+](=O)[O-])c1 | 88.3%
CCOc1ccc(NC(=S)Nc2ccc(C)c([N+](=O)[O-])c2)cc1 | 90.6%
Cc1cc(C)n2nc(N)c(N=Nc3ccccc3)c2n1 | 95.7%
Cc1ccccc1-n1c(O)c(C=Nc2ccc3c(c2)OCO3)c(=O)[nH]c1=O | 104%
S=c1[nH]c2ccc3ccccc3c2[nH]1 | 86.2%
Cc1ncsc1CCOC(=O)c1ccc([N+](=O)[O-])cc1 | 94.8%
CC1CN(C(=S)SCC(=O)c2ccc([N+](=O)[O-])cc2)CC(C)O1 (stereo not drawn) | 93.9%
O=C(c1ccc(CNc2c(N3CCCC3)c(=O)c2=O)cc1)N1CC=C(c2ccccc2)CC1 | 91.6%
O=c1oc(-c2cccs2)nc2c1cnn2-c1ccccc1 | 97.4%
Cc1nc2ccc(NC(=O)N(C(C)C)C(C)C)cc2s1 | 93.6%
CCN1c2ccccc2N(C)C1(C)c1ccccc1 (stereo not drawn) | 94.9%
COC(=O)CSc1ncnc2c1sc1nc3c(cc12)COC(C)(C)C3 | 82.5%
Cc1ccc(NC(=O)COC(=O)C(NS(=O)(=O)c2ccc(Cl)cc2)C(C)O)cc1C (stereo not drawn) | 86.8%
Fc1ccc(N/N=C2/CC(c3ccccc3)Oc3ccccc32)c(F)c1 (stereo not drawn) | 97.5%
CCCCc1cc(=O)oc2cc(O)ccc12 | 86.2%
CCCCN1C(=N)N([C@@H](CCC)CN2CCC[C@H]2CN2C(N)=NC[C@@H]2Cc2ccccc2)C[C@H]1Cc1ccccc1 | 92.3%
O=C(CNC(=O)c1ccc(Cl)cc1)c1ccc(Cl)cc1 | 87.5%
CCOC(=O)COc1cc(O)c2c(=O)cc(-c3ccccc3)oc2c1 | 102%
CC(=O)/C=C(\C)Nc1ccccc1O | 84.8%
N#Cc1nccnc1S(=O)(=O)c1cccs1 | 99.3%
CCOC(=O)C(=NC1CCS(=O)(=O)C1)NNc1ccc(Br)cc1 (stereo not drawn) | 99.3%
O=C(C[n+]1ccc(C(=O)c2ccccc2)cc1)Nc1ccc(C(F)(F)F)cc1 | 104%

Structure (SMILES) | viability
C/C(=N\NC(N)=S)c1ccc(Cl)s1 | 88.2%
O=C(NNc1ccc([N+](=O)[O-])cc1)c1ccco1 | 101%
O=C(C/C=N\OCc1ccc([N+](=O)[O-])cc1)Nc1ccc(F)cc1F | 96.9%
CC1=C(C)C(=O)C(CCCCC#CCCCC#CCO)=C(C)C1=O | 84.5%
CC1CCCCC1NC(=O)c1ccc2c(c1)[nH]c(=O)n2C1CCCC1 (stereo not drawn) | 94.4%
CCCCOC(=O)CSc1nnc(-c2ccc(Cl)cc2Cl)o1 | 95.3%
COc1ccc(N=Cc2c(O)cc(C)oc2=O)cc1 | 92.7%
COc1ccc(-c2cc(O)cc(O)c2)cc1 | 84.8%
Cn1c(N)c(C(=O)COC(=O)c2ccc([N+](=O)[O-])o2)c(=O)n(C)c1=O | 87.2%
CSc1cccc(N=C2C(=O)Nc3ccccc32)c1 | 92.1%
Fc1ccc(-c2nnc(CSc3nnc(-c4cccs4)o3)o2)cc1 | 95.8%
Cc1ccc(Nc2nc(CSc3nnc(-c4cccs4)o3)cs2)cc1 | 86.8%
CCCNC(=S)Nc1ccc(Nc2ccccc2)cc1 | 83%
CCOC(=O)N1CCN(C(=O)CSc2nnc(-c3ccc(Cl)s3)o2)CC1 | 95.8%
COc1ccc(NC(=O)CN(C)CC(=O)Nc2sc3c(c2C(N)=O)CCC3)cc1 | 90.6%
CC1(C)CC(=O)C2=C(C1)OC(N)=C([N+](=O)[O-])C2c1ccc(C#N)s1 (stereo not drawn) | 84.6% [at 20 µM]
Clc1ccc(CSc2ncn[nH]2)cc1 | 88.4%
Nc1ccc(OCc2ccco2)cc1 | 89.3%
CCCn1nc(C(=O)NNC(=O)c2ccc(C)c(C)c2)c2ccccc2c1=O | 99.7%
CCOC(=O)c1ccc(NC(=O)CCc2nc(-c3ccc(Cl)cc3)no2)cc1 | 92.1%
CCOC(=O)c1ccc(NC(=O)CSc2ccc(-c3cccnc3)nn2)cc1 | 98.3%
COc1cccc(/C=C/c2nc(C#N)c(NCC(C)C)o2)c1 | 95.4%
O=C(CCc1c[nH]c2ccccc12)N1CCN(S(=O)(=O)c2ccccc2)CC1 | 87.8%

Structure (SMILES) | viability
CN(C)CCCN(C(=O)c1ccc([N+](=O)[O-])s1)c1nc2cc3c(cc2s1)OCCO3 | 86.4%
Cc1ccc(-n2nnc3c(=O)oc4ccccc4c32)cc1 | 98.7%
Oc1cccc(-c2nc3ccccc3s2)c1 | 92.2%
Cc1nc2sccn2c(=O)c1CCN1CCC(=C(c2ccccc2)c2ccc(F)cc2)CC1 | 89.2%
Nc1c(C(=O)NC2CCCCC2)nsc1C(=O)OCC(=O)NC1CCCCC1 | 94%
O=c1[nH]c(=O)n(C2CCCO2)cc1F (stereo not drawn) | 94.6%
NN/C(=C\[N+](=O)[O-])Nc1ccc(Cl)cc1 | 87.6%
Cc1ccc(CN2CCN(/N=C/c3ccc(Cl)c([N+](=O)[O-])c3)CC2)cc1 | 82.9%
CSc1ccc(CNC(=O)C2Cc3cc(S(=O)(=O)N4CCCCC4)ccc3N2C(C)=O)cc1 (stereo not drawn) | 90%
CC(C)CS(=O)(=O)C1=NN2C(=N)/C(=C\c3ccc(OC(=O)c4ccco4)cc3)C(=O)N=C2S1 | 88.1%
CCCOC(=O)c1ccc(-c2ccc(C=O)o2)cc1 | 87.9%
O/N=C/c1cn(-c2ccc(Cl)cc2)nn1 | 98%
COC(=O)CC(=O)N1CCN(c2ccc(Cl)c(Cl)c2)CC1 | 86.9%
CSCCOC(=O)COc1ccc(/C=N/NC(=O)c2c(Cl)cnn2C)cc1 | 102%
O=C1CCC(=O)N1CNc1ccc(Oc2ccccc2)cc1 | 88.9%
O/N=C/c1ccc2ccccc2c1 | 90.8%
Nc1cc(C(=O)OCC(=O)NNC(=O)c2cccs2)ccc1Cl | 96.5%
CCCNc1nc(-c2cc(C(=O)Nc3ccccc3)on2)cc(C(C)C)n1 | 90.3%
CO/N=C(\Cn1ncc(N2CCCC2)c(Cl)c1=O)c1ccc(Cl)cc1 | 87.1%
O=C(COc1cc(O)c2c(=O)c3ccccc3oc2c1)OCc1ccccc1 | 101%
C=CCC1(CC=C)CCCN1C(=O)c1cc(COc2ccc(-n3cncn3)cc2)on1 | 64.9%
O=[N+]([O-])c1ccc(-c2csc(NN=C3CCCC3)n2)cc1 | 96.1%
Cn1nc(C(F)(F)F)c2cc(NC(=O)OCC(C)(C)C)sc21 | 90.9%

Structure (SMILES) | viability
CCCCCCN=C1CC(C)(C)CC(=O)/C1=C(/O)CCC | 83.1%
S=C(NCCc1ccccc1)NN=C1CCCCCC1 | 94.1%
Cc1occc1-c1nnc(SCC(=O)NCCc2ccccc2)o1 | 91.9%
O=S(Cc1ccc(Br)cc1)Cc1nnc(SCc2ccc(Cl)cc2)n1-c1ccccc1 (stereo not drawn) | 53.3%
O=C(COC(=O)c1cccs1)c1ccccc1 | 101%
COC(OC)c1ccnc(-c2ccc(OC(=O)c3cccs3)cc2)n1 | 92.7%
CCOC(=O)c1ccc(OC(=O)CCCCCN=C(N)N)cc1 | 94.7%
CC1(C)CC(=O)c2c(O)cc(OCc3ccc(Br)cc3)cc2O1 | 82.1%
CCOc1ccc(NC(=O)CCc2nnc3ccc(N4CCC(C)CC4)nn23)cc1 | 89%
Cc1ccc(C(C)C)c(OCC(=O)OCc2c(C)noc2C)c1 | 95.7%
Cc1ccccc1Nc1nc(N)nc(COC(=O)c2ccc([N+](=O)[O-])o2)n1 | 91.6%
Cc1ccc(Nc2nc(N)nc(CN3CCc4ccccc4C3)n2)cc1 | 82.5%
CCOC(=O)CN(C#N)c1nc(N(C)C)nc(N(C)C)n1 | 98.9%
CN(C)N=Nc1nc[nH]c1C(N)=O | 99.6%
CCNc1nc(NCC)n2c(SC(C(=O)Nc3cc(C)ccc3C)c3ccccc3)nnc2n1 (stereo not drawn) | 87.6%
Cn1cc(/C=C2\C(=O)NC(=O)N(c3ccccc3)C2=O)c2ccccc21 | 95.5%
CC(C)Cn1c(N2CCN(C(=O)/C=C/c3ccccc3)CC2)nc2ccccc21 | 92.8%
CC(C)(Oc1ccc(Cl)cc1)C(=O)OCC(=O)N1CCN(c2ccccc2)CC1 | 89.3%
CCN(CC)C(=O)Oc1ccc2c(=O)c(-c3ccc(OC)cc3)coc2c1 | 81.8%
CN(C)C(=O)C1C2NC(=S)N(c3ccc(Cl)cc3)C1(C)Oc1ccc(Cl)cc12 (stereo not drawn) | 93.5%
COc1cc(NC(=O)C/C(C)=N/NC(=O)c2ccccn2)c(OC)cc1Cl | 91.8%
O=c1oc2cc(O)ccc2c2ccccc12 | 93.3%
Cc1ccc(-c2ccc(/C=N/c3ncn[nH]3)o2)cc1Cl | 94.2%

Structure (SMILES) | viability
C=C(C)C1CC=C(C)/C(=N/NC(=O)CNc2ccc(OCC)cc2)C1 (stereo not drawn) | 97.4%
CCCOC(=O)CSc1nc(N2CCOCC2)c2c(c1C#N)CC(C)(C)OC2 | 88.7%
O=C(c1ccc(C#Cc2ccccc2)o1)N1CCN(c2ccccn2)CC1 | 95.5%
O=C(Oc1ccc(-c2cn3c(n2)SCC3)cc1)c1ccccc1 | 91.9%
CC(=Nc1ccc(C)c(C)c1)C1=C(O)CSC1=O | 103%
Oc1ccccc1C=NC1=NN(c2cccc(C(F)(F)F)c2)CC1 | 94%
Cc1nn(C(C)(C)C)c(NC(=O)c2ccc(Cl)cc2Cl)c1Br | 98.6%
O=C(O)c1ccccc1C(=O)NNc1ccc(Cl)cc1Cl | 102%
O=C(C[n+]1cc(-c2ccc(Cl)cc2)n2c1CCC2)Nc1nc(-c2ccccc2)cs1 | 102%
COc1ccc(N=c2ssnc2Cl)cc1 | 98.1%
O=C(CSc1cccc[n+]1[O-])c1cccs1 | 94.3%
O=C(OCC(=O)N1CCCc2ccccc21)c1ccc(S(=O)(=O)C(F)F)cc1 | 98.4%
CCN(CC)CCN(C(=O)c1ccc(S(=O)(=O)N2CCCC2)cc1)c1nc2cc(C)cc(C)c2s1 | 82.7%
COc1cc(C(=O)N/N=C/c2cc([N+](=O)[O-])cs2)cc(OC)c1OC | 57%
Cc1ccc(CN2CCN(Cc3ccc(-n4cccn4)cc3C)CC2CCO)cc1 (stereo not drawn) | 94.7%
COc1ccc(N=C/C=C2/C=C(c3ccccc3)OC(C)(C)O2)cc1 | 90.1%
N#CC(C#N)=C(N)CSc1cccc[n+]1[O-] | 98.7%
CCOc1ccc(-c2nn3c(-c4ccccc4)nnc3s2)cc1 | 94.3%
CCOc1ccc(N=C(NC#N)SCC(=O)NC2CC2)cc1 | 96.3%
COc1ccc(Cc2nnc(SCC(=O)N(c3ccccc3)C(C)C)n(N)c2=O)cc1 | 88.1%
CC(C)Oc1ccc(NC(=O)Oc2ccccc2)cc1 | 98.2%
